The list is not random: actives were taken first. Their share in the collection is about 10%.
HP1b chromo inh: blocks HP1-beta chromodomain binding to methylated histone tails. P83916. AlphaScreen HP1-beta / biotin-H3K9me3 peptide binding. Potency, µM (highest dose often 114 µM), for the others: at the highest dose activity change, negative = inhibition, hits mostly inhibitors. 390,000 tested, 0.56% active; further: potency means the concentration at half of the fitted maximal effect; nearly all actives have a fitted effect of over 70% in size
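AlphaScreen: HP1-beta (50 nM) preformed 30 min with biotin-H3(1-18)K9me3 peptide (50 nM) in PBS pH 7.4, 0.01% Tween-20. Compound added for 30 min at RT, then streptavidin donor/nickel chelate acceptor beads (10 ug/mL) for 30 min.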
BAZ2B inh: blocks human BAZ2B; Q9UIF8; AlphaScreen BAZ2B-H3K14Ac peptide displacement; Potency, µM (highest dose often 114 µM), for the others: at the top dose activity change, negative = inhibition, most hits filed as inhibitors; 360,000 tested, 4.4% active; further: potency means the concentration at half of the fitted maximal effect; on the % scale 0 is the no-effect control and ±100 the full control effect; nearly all actives have a fitted effect of over 60% in size
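Protein-peptide AlphaScreen: BAZ2B 50 nM, b-H3K14Ac 50 nM, 1x PBS pH 7.4 + 0.01% Tween-20. Preincubation 30 min RT; cpd 30 min RT (top 110 uM); beads 20 min RT, light-protected.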
G9a inh: inhibitors of human histone lysine methyltransferase G9a. Q96KQ7. G9a H3K9 monomethylation, AlphaScreen, 2 h. Potency, µM (highest dose often 102 µM), inactives show at the highest dose activity, negative = inhibition, actives largely listed as inhibitors. 350,000 tested, 8.8% active. AID 504332; further: potency means the concentration at half of the fitted maximal effect; on the % scale 0 is the no-effect control and ±100 the full control effect; nearly all actives have a fitted effect of over 75% in size
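Compounds were preincubated with 20 nM G9a for 15 min, after which biotinylated H3K9 peptide (500 nM) and SAM (20 uM) started a 2 h room-temperature reaction. Monomethylated product was quantified by antibody-based AlphaScreen chemiluminescence.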
JMJD2A Tudor inh: blocks the human JMJD2A Tudor domain | O75164 | AlphaScreen JMJD2A-Tudor / H3K4me3 peptide binding | Potency, µM (titrated, usually from 114 µM), inactives show at the top dose activity change, negative = inhibition, most hits filed as inhibitors | 390,000 tested, 4.4% active | AID 504339; further: potency means the concentration at half of the fitted maximal effect; on the % scale 0 is the no-effect control and ±100 the full control effect; nearly all actives have a fitted effect of over 50% in size
CtBP-E1A blk: CtBP/E1A binding inhibition | AlphaScreen GST-E1A/His-CtBP binding, 1536-well; stronger effect = lower value | activity change, % (concentration not given with the values) | 340,000 tested, 0.49% active | AID 651724; in the data active means activity change below about -65%; inconclusive means mostly about -30% to -63%; further: on the % scale 0 is the no-effect control and ±100 the full control effect
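Steps: dispense buffer (Tris pH 8.0, NaCl 300 mM, TCEP 1 mM, BSA, Tween 20); add 5X protein mix (GST-E1A, His-CtBP, 125 nM each); pin 23 nL compound; 2 h at 37 °C, dark; add 5X beads (50 ug/mL); 1 h; read.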
Six1-Eya2 inh: inhibitors of human Six1/Eya2 interaction; 360,000 tested, 0.56% active; AID 651725; Q15475+O00167; AlphaScreen GST-Six1/His-Eya2 binding, biochemical; stronger effect = lower value; activity change, % (test concentration not listed); in the data active means activity change below about -65%; inconclusive means mostly about -30% to -63%; further: on the % scale 0 is the no-effect control and ±100 the full control effect
Target sequence (O00167 whole entry, looked up): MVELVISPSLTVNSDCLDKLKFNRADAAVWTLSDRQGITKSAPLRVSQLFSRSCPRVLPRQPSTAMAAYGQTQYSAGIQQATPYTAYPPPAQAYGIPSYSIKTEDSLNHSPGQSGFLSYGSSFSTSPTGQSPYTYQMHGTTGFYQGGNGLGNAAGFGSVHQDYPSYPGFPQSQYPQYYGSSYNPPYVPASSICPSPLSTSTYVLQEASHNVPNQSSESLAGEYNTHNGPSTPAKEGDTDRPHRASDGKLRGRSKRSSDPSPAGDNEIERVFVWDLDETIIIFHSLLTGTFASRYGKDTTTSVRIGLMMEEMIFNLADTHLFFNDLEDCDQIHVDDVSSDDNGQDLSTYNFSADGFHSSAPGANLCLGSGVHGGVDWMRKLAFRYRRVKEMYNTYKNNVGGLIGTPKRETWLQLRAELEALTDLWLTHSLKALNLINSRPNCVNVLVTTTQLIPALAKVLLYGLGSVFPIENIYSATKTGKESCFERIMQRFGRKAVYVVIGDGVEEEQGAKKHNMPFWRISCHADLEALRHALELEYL
Target sequence (Q15475 whole entry, looked up): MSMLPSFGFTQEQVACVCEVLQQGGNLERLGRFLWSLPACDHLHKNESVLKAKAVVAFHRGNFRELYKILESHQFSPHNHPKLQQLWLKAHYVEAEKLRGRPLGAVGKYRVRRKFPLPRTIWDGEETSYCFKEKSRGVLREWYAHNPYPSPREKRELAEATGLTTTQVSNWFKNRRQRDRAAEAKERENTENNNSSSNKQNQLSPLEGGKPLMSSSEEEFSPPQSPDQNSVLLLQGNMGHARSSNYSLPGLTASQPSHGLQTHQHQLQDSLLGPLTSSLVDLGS
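Homogeneous AlphaScreen proximity assay pairing GST-Six1 with His-tagged Eya2 (added as 5X mix: 250 nM and 500 nM) in 50 mM Tris pH 8.0, 300 mM NaCl, 1 mM TCEP. Glutathione donor and nickel acceptor beads; 1 h, 37 °C, dark.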
* hit, by the source's call; ? = inconclusive; . = not tested or not shown; ! = not active in a repeat; [ ] = remark or other dose. Unless noted, the call rests on the fitted dose curve; in most records, active means well fitted inhibition curve with a large enough effect; inconclusive means small, poorly fitted or top-dose-only effect; inactive means no such curve, though single readings can be large or run the other way.

SMILES	HP1b chromo inh	BAZ2B inh	G9a inh	JMJD2A Tudor inh	CtBP-E1A blk	Six1-Eya2 inh
O=C(O)c1ccccc1/C=N/N1CCN(C2c3ccccc3-c3ccccc32)CC1	5.4%	-36.8%	39.8µM*	-28.7%	-26.4	-9.4
CCn1cc2nc(SCc3ccccc3Cl)n(Cc3ccc(OC)cc3)c(=O)c2n1	-19.1%	-11.0%	-27.6%[59 µM]	?	.	.
COc1cccc(CCNC(=O)c2ccc(Cn3c(SCc4ccccc4)nc4cccnc43)cc2)c1	34.8%	-10.0%	?	-13.5%	.	.
O=C(N/N=C/c1cccn1-c1ccc([N+](=O)[O-])cc1)C(O)c1ccccc1 (stereo not drawn)	-14.0%	?	44.7µM*	?	-21.4	-17.7
O=C(Nc1cc(Cl)cc(Cl)c1)c1ccc(F)c(S(=O)(=O)NC2CCCC2)c1	35.3%	-0.1%	0.1%[59 µM]	-20.8%	.	.
Cc1cc(=O)n2[nH]c(COc3ccccc3)nc2n1	32.2%	5.7%	39.8µM*	2.4%	9.3	0.1
CCOC(=O)C1CCN(C(=O)/C(=C/c2ccccc2)NC(=O)c2ccccc2)CC1	29.1%	-6.7%	7.8%	-5.6%	.	12.3
COc1ccc(CCNC(=O)COc2cc(O)c3c(c2)OC(C)(C)CC3=O)cc1	26.4%	-3.8%	.	-12.9%	-0.6	3.1
O=C1/C(=C\c2ccc3c(c2)OCO3)CCC/C1=C/c1ccc2c(c1)OCO2	-22.1%	25.1µM*	14.1µM*	?	5.6	-1.6
O=C(/C=C/c1ccco1)Nc1scc(-c2ccccc2)c1C(=O)O	?	-28.5%	50.1µM*	-31.7%	-1.0	-1.1
O=C(CN1C(=O)C2CCCCC2C1=O)Nc1nc(-c2ccccn2)cs1 (stereo not drawn)	?	35.5µM*	?	79.4µM*	-84.4*	-84.4*
Cc1cc(C)n(-c2ccc(C(=O)Nc3ccc(N4CCOCC4)cc3)cc2)n1	23.6%	-27.0%	56.2µM*	-24.8%	2.7	2.1
CCOC(=O)CC1C(=O)NCCN1C(=O)c1cc2c(=O)n3cccc(C)c3nc2s1 (stereo not drawn)	23.5%	2.4%	?	-27.5%	1.6	-5.5
O=C(c1cccs1)N1C[C@H](O)[C@@H](n2cc(-c3ccc(F)cc3)nn2)C[C@@H]1c1ccccc1	.	.	.	.	-2.1	-9.7
CCOc1ccc(N(C(=O)c2cc3ccccc3oc2=O)C2C=CS(=O)(=O)C2)cc1 (stereo not drawn)	-8.2%	-11.5%	6.6%	-9.8%	-10.7	-5.5
COc1ccccc1CNC(=O)c1ccc(OC(F)F)c(OC)c1	52.7%	3.3%	-11.3%	8.4%	11.0	-2.9
CN(C)CCCNS(=O)(=O)c1ccc(N2CCN(Cc3ccc4c(c3)OCO4)CC2)c([N+](=O)[O-])c1	22.4µM*	22.4µM*	10µM*	5.62µM*	-10.6	12.2
O=C(O)c1cccc(NC(=O)c2ccc3c(c2)C(=O)N(c2ccccc2)C3=O)c1	12.4%	-16.6%	-1.3%	-7.7%	8.9	10.8
COc1ccccc1CNC(=O)c1cccc(N(C)C)c1	8.5%	-36.3%	8.91µM*	-29.4%	-2.8	-10.0
O=C1CC(SCc2nc3ccccc3[nH]2)C(=O)N1c1ccc(F)c(Cl)c1 (stereo not drawn)	62.3%	?	39.8µM*	3.2%	-27.8	-25.5
COc1ccc(C(=O)Oc2cc(N)n(S(=O)(=O)c3ccc(C)cc3)n2)cc1	38.8%	-24.3%	7.2%	-20.7%	-11.9	-14.5
O=C(/C=C/c1ccc(-c2ccccc2[N+](=O)[O-])o1)c1ccc(F)cc1	?	22.4µM*	35.5µM*	?	8.4	-12.1
COc1ccc(N2CCN(C(=O)c3ccc4[nH]c(C)c(C)c4c3)CC2)cc1	30.6%	39.8µM*	17.7%[12.7 µM]	-5.4%	.	?
CC(=O)c1ccc(NC(=O)CCc2c(C)nc3c(c(C)nn3-c3ccc(C)cc3)c2C)cc1	13.2%	?	-29.4%[59 µM]	-11.1%	.	.
O=C(C1CCN(S(=O)(=O)c2cccc3nsnc23)CC1)N1CC=C(c2ccccc2)CC1	14.8%	?	-7.0%[0.0925 µM]	-22.9%	-17.1	-3.6
SMILES	HP1b chromo inh	BAZ2B inh	G9a inh	JMJD2A Tudor inh	CtBP-E1A blk	Six1-Eya2 inh
CCCC(=O)Oc1c(Sc2ccc(Cl)cc2)c(C)nn1-c1ccccc1	12.8%	3.3%	3.98µM*	-34.8%	.	.
O=C(N/N=C/c1ccc[nH]1)c1cc2ccccc2cc1O	-1.8%	39.8µM*	79.4µM*	?	-12.4	-10.7
NS(=O)(=O)c1ccc(NC(=O)c2cccc(N3C(=O)c4ccccc4C3=O)c2)cc1	0.9%[57 µM]	?	10µM*	?	2.6	6.3
Cc1cc(C)nc(NC(=O)c2ccc(Br)cc2)n1	-9.0%	-10.0%	?	-10.5%	-4.9	3.7
Cc1ccc2[nH]c3nc(NN)nnc3c2c1	38.0%	3.55µM*	.	50.1µM*	?	?
COc1ccccc1NS(=O)(=O)c1cc(NC(=O)Nc2cccc(C)c2)ccc1N1CCCCC1	?	-3.2%	25.1µM*	-24.0%	-10.1	2.2
Cn1c(CCNC(=O)c2ccc(Cl)cc2)n[nH]c1=S	23.1%	-1.4%[57.1 µM]	-26.4%[12.7 µM]	10µM*	2.4	1.4
Cc1sc(NC(=O)CCC(=O)O)c(C(N)=O)c1-c1ccccc1	?	-1.3%	10µM*	?	12.2	-1.7
COc1ccc(NC(=O)CSc2nccn2Cc2ccccc2)c(OC)c1	-3.8%	?	44.7µM*	-26.5%	0.0	11.7
O=C(N/N=C/c1cc([N+](=O)[O-])ccc1O)Nc1ccccc1	10.4%	-18.9%	3.5%	?	-2.9	-5.5
CCOc1ccc(N2CC(=O)N/C2=N\c2nc(C)cc(C)n2)cc1	25.4%	-5.4%	56.2µM*	?	-5.5	-2.8
COC(=O)c1c(NC(=O)Cc2cccs2)sc2c1CCCC2	-2.5%	79.4µM*	14.6%[59 µM]	?	3.9	-0.5
O=c1oc2ccccc2c(N2CCN(c3ccccc3F)CC2)c1CN1CCCC1	13.0%	-18.2%	-26.3%[59 µM]	-24.7%	.	.
Cc1ccc(CNC(=O)C2CCC(=O)N(CC3CCCCC3)C2)o1 (stereo not drawn)	3.6%	-17.0%	44.7µM*	-17.4%	1.9	5.3
COc1ccc(OC)c(/C=C2\NC(=O)NC2=O)c1	29.6%	6.1%	-1.3%	-2.5%	0.9	1.5
CC(C)CC(=O)NC(c1cccs1)c1ccc2cccnc2c1O (stereo not drawn)	27.0%	-0.5%	9.8%	50.1µM*	-88.5*	-81.3*
CCOC(=O)c1c(NC(=O)CSc2nnc(CNc3ccc(F)cc3)o2)sc(C(C)=O)c1C	28.0%	50.1µM*	33.2%[2.33 µM]	-35.1%	-13.4	-12.4

Bioassay records from PubChem BioAssay.
